# Experimental data from the supplement of paper PMC9446081.
# The whole screen tested about 39,000 compounds, of which about 220 (0.56%) showed activity. The entries come from a sample that favours actives as a whole. Unmarked numbers belong to inactive results.
# System: Escherichia coli K-12 BW25113
# Assay: relative growth (OD600 normalised to plate interquartile mean) (fraction); higher = less growth inhibition, active = 0.2 or less
# Details: 50 µM; LB; incubation time: overnight (16-24 h)
# 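Further: Wild-type cells incubated without shaking, value is the mean of two biological replicates.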
row,SMILES,relative growth
1,CC(C)(C)c1cc2[nH]c(N)nc(=N)n2n1,1.01
2,C[C@H](CO)N1C[C@H](C)[C@@H](CN(C)Cc2ccc(C(=O)O)cc2)OCCCC[C@H](C)Oc2ccc(NS(=O)(=O)c3ccc(F)cc3)cc2C1=O,0.967
3,COc1ccc(S(=O)(=O)Nc2ccc3c(c2)CC(=O)N([C@H](C)CO)C[C@H](C)[C@H](CN(C)C(=O)Nc2c(C)noc2C)O3)cc1,1.02
4,C[C@H]1CN([C@@H](C)CO)C(=O)Cc2cc(NC(=O)Nc3ccc(C(F)(F)F)cc3)ccc2O[C@@H]1CN(C)C(=O)Nc1ccc(F)cc1,1.01
5,CCCC[C@@H](O)c1ccccc1,0.992
6,Nc1c2ccccc2nc2ccccc12,0.0461 (active)
7,O=C([O-])CCC(=O)OCC(NC(=O)C(Cl)Cl)C(O)c1ccc([N+](=O)[O-])cc1.[Na+] (stereo unspecified),0.0517 (active)
8,C[C@H]1CN([C@@H](C)CO)S(=O)(=O)c2ccc(-c3cncnc3)cc2O[C@@H]1CN(C)C(=O)NC1CCCC1,1
9,Cc1noc(C)c1NC(=O)Nc1ccc2c(c1)C(=O)N([C@@H](C)CO)C[C@H](C)[C@@H](CN(C)S(=O)(=O)c1ccccc1)O2,0.987
10,O=C(NO)c1cn(CC(=O)N2CCC3(CC2)C(=O)NCN3c2ccccc2)nn1,0.94
11,Cc1cc(C(C)(C)CC(C)(C)C)ccc1OCCOCC[N+](C)(C)Cc1ccccc1.[Cl-],0.0463 (active)
12,CCC(=O)Nc1ccc(Cl)cc1,1
13,CCCC[P+](CCCC)(CCCC)Cc1ccc(NC(=O)[C@H](Cc2ccc3ccccc3c2)N/C(=N/C2CCCCC2)NC2CCCCC2)cc1,0.0326 (active)
14,Cc1[nH]c(=O)c(C(=O)O)c2c1CCC2,0.994
15,CC(O)C1C(=O)N2C(C(=O)[O-])=C(SC3Cn4cnc[n+]4C3)C(C)C12 (stereo unspecified),0.307
16,COCC#Cc1ccc2c(c1)O[C@H](CN(C)C(=O)C1CCCCC1)[C@H](C)CN([C@H](C)CO)S2(=O)=O,0.988
17,NC(=O)c1cc[n+](CC2=C(C(=O)[O-])N3C(=O)C(NC(=O)C(c4ccccc4)S(=O)(=O)[O-])C3SC2)cc1.[Na+] (stereo unspecified),1.08
18,Nc1nc(=O)c2ncn(COCCO)c2[nH]1,1
19,C[C@@H]1CN([C@H](C)CO)C(=O)c2cc(NS(=O)(=O)c3ccc(F)cc3)ccc2O[C@@H](C)CCCCO[C@H]1CN(C)Cc1ccccc1,0.999
20,C[C@H](O)CC1=C[C@H](O)[C@@H](C)OC1=O,1.01
21,O=C(CN1CCNCC1)c1ccc(F)cc1,1

row,SMILES,relative growth
1,CCn1cc(C(=O)O)c(=O)c2cc(F)c(N3CCN(C(=S)Nc4cc(C(F)(F)F)ccc4Cl)CC3)cc21,0.0858 (active)
2,Cc1cc(O)c(C(=O)NC(C(=O)NC2C(=O)N3C(C(=O)O)=C(CSc4nnnn4C)CSC23)c2ccc(O)cc2)cn1 (stereo unspecified),0.0416 (active)
3,Cc1ccc(S(=O)(=O)N(C)C[C@H]2Oc3ccc(NS(=O)(=O)c4ccccc4)cc3CC(=O)N([C@@H](C)CO)C[C@H]2C)cc1,0.993
4,COCC#Cc1ccc2c(c1)O[C@@H](CN(C)S(=O)(=O)c1ccc(C)cc1)[C@@H](C)CN([C@H](C)CO)S2(=O)=O,1.02
5,C=C1c2cccc(O)c2C(=O)C2=C(O)C3(O)C(=O)C(C(N)=O)=C(O)C(N(C)C)C3C(O)C12.Cl (stereo unspecified),0.0546 (active)
6,N[C@H]1CCN(c2nc3c(cc2F)c(=O)c(C(=O)O)cn3-c2ccc(F)cc2F)C1,0.17 (active)
7,C[C@@H]1CCCCO[C@H](CN(C)Cc2ccccc2)[C@@H](C)CN([C@@H](C)CO)C(=O)c2cc(NS(=O)(=O)c3ccc(Cl)cc3)ccc2O1,0.981
8,COC(=O)N/N=C/c1ccc([N+](=O)[O-])o1,0.0393 (active)
9,O=C1OCCN1N=Cc1ccc([N+](=O)[O-])o1,0.0457 (active)
10,C[C@H]1CN([C@@H](C)CO)C(=O)c2cccc(NS(C)(=O)=O)c2O[C@@H]1CN(C)Cc1ccc(C(F)(F)F)cc1,1.01
11,COc1ccc(S(=O)(=O)N(C)C[C@H]2OCCCC[C@@H](C)Oc3ccc(NC(=O)Nc4ccc(F)cc4)cc3C(=O)N([C@H](C)CO)C[C@@H]2C)cc1,1.07
12,Cc1scc2c1N(C(=O)CN1CCN(C)CC1)c1ccccc1NC2=O.Cl,0.044 (active)
13,Cl.Cl.N=C(NCCCCCCNC(=N)NC(=N)Nc1ccc(Cl)cc1)NC(=N)Nc1ccc(Cl)cc1,0.0423 (active)
14,C[C@@H]1CN([C@@H](C)CO)C(=O)Cc2cc(NC(=O)Cc3cn(C)c4ccccc34)ccc2O[C@H]1CN(C)Cc1ccc(C(=O)Nc2ccccc2N)cc1,0.988
15,NCC1CCC(N)C(OC2C(N)CC(N)C(OC3OC(CO)C(O)C(N)C3O)C2O)O1 (stereo unspecified),0.947
16,C[C@H](CO)N1C[C@H](C)[C@@H](CN(C)Cc2ccc3c(c2)OCO3)Oc2c(NC(=O)Nc3cccc4ccccc34)cccc2C1=O,1.01
17,NCC[C@@H]1CC[C@H](NC(=O)C2CC2)[C@H](CO)O1,0.995
18,Cc1noc(C)c1S(=O)(=O)Nc1cccc2c1O[C@@H](CN(C)Cc1ccccc1)[C@@H](C)CN([C@@H](C)CO)C2=O,1.01
19,Oc1c(I)cc(I)c2cccnc12,1.04
20,Nc1nc(C(=CCC(=O)O)C(=O)NC2C(=O)N3C(C(=O)O)=CCSC23)cs1 (stereo unspecified),0.0485 (active)
21,CC1(C)SC2C(NC(=O)C(C(=O)[O-])c3ccccc3)C(=O)N2C1C(=O)[O-].[Na+].[Na+] (stereo unspecified),1.1

row,SMILES,relative growth
1,Cn1cc(CN2CCC(C(=O)N[C@@H](c3ccc(F)cc3)c3ccc4ccccc4n3)CC2)c2ccccc21,0.963
2,Cc1noc(C)c1NC(=O)N(C)C[C@H]1OCCCC[C@H](C)Oc2ccc(NC(=O)c3ccccc3)cc2C(=O)N([C@@H](C)CO)C[C@H]1C,0.98
3,CCC(=O)O[C@H]1[C@H](O[C@@H]2[C@@H](C)[C@H](O[C@H]3C[C@@](C)(OC)[C@@H](O)[C@H](C)O3)[C@@H](C)C(=O)O[C@H](CC)[C@@](C)(O)[C@H](O)[C@@H](C)C(=O)[C@H](C)C[C@@]2(C)O)O[C@H](C)C[C@@H]1N(C)C,0.947
4,COC(=O)C[C@@H]1CC[C@@H]2[C@@H](COc3ccc(NS(=O)(=O)c4ccccc4Cl)cc3C(=O)N2C)O1,1.03
5,C[C@@H]1CN([C@H](C)CO)C(=O)c2cccc(NS(C)(=O)=O)c2O[C@@H]1CN(C)C(=O)NC1CCCCC1,0.99
6,CC(C)NC(=O)Nc1ccc2c(c1)C(=O)N([C@H](C)CO)C[C@@H](C)[C@H](CN(C)Cc1ccc(C(F)(F)F)cc1)OCCCC[C@@H](C)O2,1.02
7,Cc1noc(C)c1S(=O)(=O)Nc1ccc2c(c1)C(=O)N([C@H](C)CO)C[C@@H](C)[C@@H](CN(C)S(=O)(=O)c1cccs1)O2,0.998
8,COc1ccc(NC(=O)Nc2ccc3c(c2)C(=O)N([C@H](C)CO)C[C@@H](C)[C@@H](CN(C)CC2CCCCC2)OCCCC[C@@H](C)O3)cc1,0.984
9,C[C@@H]1CN([C@H](C)CO)C(=O)c2cc(NS(=O)(=O)c3ccccc3)ccc2O[C@@H]1CN(C)CC1CC1,1
10,COc1ccccc1CNC(=O)C[C@@H]1C[C@@H]2c3cc(NC(=O)NC4CCCC4)ccc3O[C@@H]2[C@H](CO)O1,0.983
11,CCCCC(O)c1ccccc1 (stereo unspecified),0.973
12,CC(=O)OCC1=C(C(=O)[O-])N2C(=O)C(NC(=O)CSc3ccncc3)C2SC1.[Na+] (stereo unspecified),0.797
13,CCc1c(C)[nH]c(=S)c(C#N)c1C,1.01
14,COc1ccc(S(=O)(=O)N(C)C[C@H]2Oc3ccc(NS(=O)(=O)c4ccc(F)cc4)cc3C(=O)N([C@H](C)CO)C[C@H]2C)cc1,1.02
15,CO/N=C1\CN(c2nc3c(cc2F)c(=O)c(C(=O)O)cn3C2CC2)C[C@@H]1CN,0.154 (active)
16,CC(C)NC(=O)Nc1ccc2c(c1)C(=O)N([C@H](C)CO)C[C@H](C)[C@H](CN(C)CC1CCCCC1)OCCCC[C@@H](C)O2,0.955
17,C[C@@H]1CCCCO[C@@H](CN(C)C(=O)C2CCCCC2)[C@H](C)CN([C@H](C)CO)C(=O)c2cc(NS(=O)(=O)c3ccccc3)ccc2O1,0.989
18,C[C@H](CO)N1C[C@H](C)[C@@H](CN(C)Cc2ccc(Oc3ccccc3)cc2)Oc2ccc(NC(=O)C3CC3)cc2C1=O,0.915
19,C[C@@H]1CN([C@@H](C)CO)C(=O)c2cc(-c3ccc(F)cc3)cnc2O[C@@H]1CN(C)C(=O)Cc1ccccn1,0.977
